Assay results published in PubChem BioAssay (Tox21).
Inconclusive results are not listed. A number with no mark means an inactive call. Active and inactive are the calls of the source. Calls follow the shape of the full dose curve.

Test: p53 small molecule agonists, cell-based qHTS assay with human liver microsomes: qHTS cell viability counter screen (AID 1963579); also: nearly all actives have a fitted effect of over 45% in size
Conditions: p53RE-bla HCT-116 viability, ATP luminescence, 16 h, HLM; series mostly up to 66 µM; activity change, negative = cytotoxicity: at the top concentration
Excerpt: National Center for Advancing Translational Sciences [NCATS]
Division of Preclinical Innovation [DPI]
U.S. Environmental Protection Agency [EPA]
National Institutes of Environmental Health Sciences [NIEHS]
National Toxicology Program [NTP]
U.S. Food and Drug Administration [FDA]
p53, a tumor suppressor protein, is activated following cellular insult, including DNA damage and other cellular stresses. The activation of p53 regulates cell fate by inducing DNA repair, cell cycle arrest, apoptosis, or cellular senescence. The activation of p53, therefore, is a good indicator of DNA damage and other cellular stresses. […] The activation of the reporter gene under culture conditions can be detected by fluorescence intensity. This cell line was used to screen the Tox21 10K compound library in the condition of presence of human liver microsomes and to identify agonists that activate the p53 signaling pathway after in vitro metabolic activation (Ooka et al., Archive of Toxicology 96:1975-1987, 2022).
Tox21 Assay Protocol Summary:
The p53RE-bla cells were dispensed at 4,000cells/3ul/well in 1536-well black-clear bottom plates. After the assay plates were incubated at 37 C, 5% CO2 incubator for 5 hours, 23 nL of compounds dissolved in DMSO, positive controls or DMSO only was transferred to the assay plate. Following compound addition, 3 uL of human liver microsomes (XenoTech, Kansas City, KS) at final concentration of 0.5 mg/mL and 1uL of B-Nicotinamide adenine dinucleotide 2'-phosphate (NADPH) at final concentration of 0.5 mg/mL were transferred to the assay plate. The plates were incubated at 37 C for 16 hours. 1 uL of LiveBLAzer detection mixture was added to each well and the plates were incubated at room temperature in the dark for 2 h. Fluorescence intensity at 460 and 530 nm emission and 405 nm excitation were measured by an Envision plate reader. For cell viability readout that measures cytotoxicity, 4 ul/well of CellTiter-Glo reagent was added into the assay plates using a Flying Reagent Dispenser. After 30 min incubation at room temperature, the luminescence intensity in the plates was measured using a ViewLux plate reader.
% is scaled to controls: 0 for no effect and ±100 for the full control effect; potency is read from the fitted curve at half-maximal effect.

In the case of `CC(=O)[O][Sn]([c]1ccccc1)([c]1ccccc1)[c]1ccccc1`, the Potency is reported as 6.46 µM (active).
In the case of `IC(I)=C(I)I`, the Potency is reported as 16.2 µM (active).
In the case of `BrCCCCCCBr`, the Potency is reported as 20.4 µM (active).
In the case of `Oc1ccc(C2(c3ccc(O)cc3)CCCCC2)cc1`, the Potency is reported as 43.3 µM (active).

Point of comparison: `CNN`, “activity change, negative = cytotoxicity” value -4.21%. Against it:
- CC(C)(C)C(O)/C(=C\c1ccc(Cl)cc1Cl)n1cncn1 (stereo not given) — higher, 0.0717%
- CCOC(=O)c1cn2nc(OP(=S)(OCC)OCC)cc2nc1C — lower, -10.9%
- O=CCCl — lower, -20.4%
- CCCCCCCCCCCCCN1CC(C)OC(C)C1 (stereo not given) — lower, -8.6%
- CC(=O)c1ccc(-c2ccccc2)cc1 — higher, 6.83%
- COC(=O)C(C)Oc1ccc(Oc2ccc(Cl)cc2Cl)cc1 (stereo not given) — higher, 0.59%
- O=C(OC1CCCCC1)c1ccccc1C(=O)OC1CCCCC1 — higher, -1.76%
- CCOP(=O)(OCC)O/C(=C/Cl)c1ccc(Cl)cc1Cl — lower, -5.55%
- CCN[C@H](C)Cc1cccc(C(F)(F)F)c1 — higher, 0.736%
- CCCOCC(=Nc1ccc(Cl)cc1C(F)(F)F)n1ccnc1 — higher, -3.24%
- c1ccc2c(c1)[nH]c1cnccc12 — higher, 0.111%
- CC(=O)[O-].CC(=O)[O-].O.O.[Cd+2] — higher, 10.9%
- CCOP(=O)(N=C1SCCS1)OCC — higher, 5.32%
- CC1=C(C(=O)Nc2ccccc2)S(=O)(=O)CCO1 — lower, -4.89%
- CCC[CH2][Sn]([CH2]CCC)([O]C(C)=O)[O]C(C)=O — lower, -4.31%
- c1ccc2c(c1)cc1ccc3cccc4ccc2c1c34 — higher, 0.402%
- O=S1(=O)OCC2C(CO1)C1(Cl)C(Cl)=C(Cl)C2(Cl)C1(Cl)Cl (stereo not given) — lower, -6.43%
- Cc1cc(OC(=O)N(C)C)nn1C(=O)N(C)C — higher, 2.46%
- COP(=S)(OC)Oc1nc(Cl)c(Cl)cc1Cl — lower, -4.39%
- O=P(O)(O)c1ccccc1 — higher, 3.79%
- O=C1C(=O)c2cccc3cccc1c23 — higher, 8.03%
- CCNP(=S)(OC)O/C(C)=C/C(=O)OC(C)C (stereo not given) — lower, -7.52%
- CN(C)CCCCCCN(C)C — higher, 1.31%
- COP(=S)(OC)Oc1cc(Cl)c(I)cc1Cl — higher, 39%
- O=C(Nc1ccccc1)Nc1cnns1 — lower, -4.87%
- O=C(O)[C@H](O)[C@@H](O)C(=O)O — lower, -19.4%
- CC(=O)O[C@H]1CC[C@@]2(C)C(=CC[C@@H]3[C@@H]2CC[C@]2(C)C(=O)CC[C@@H]32)C1 — higher, 4.46%

Point of comparison: `c1ccc2nc(N3CCNCC3)ccc2c1`, “activity change, negative = cytotoxicity” value -1.13% [at 30.3 µM]. Against it:
- CCCN1CCC[C@@H]2Cc3nc(N)ncc3C[C@H]21 — higher, 14.1% [at 30.3 µM]
- CCC(C)c1cc(C(C)(C)C)cc(-n2nc3ccccc3n2)c1O (stereo not given) — higher, -0.0976% [at 30.3 µM]
- CC(C)c1c(CN(C)C(C)Cc2ccccc2)n(C)n(-c2ccccc2)c1=O (stereo not given) — higher, -0.0218% [at 30.3 µM]
- CC(C)(C)NCC(O)c1cc(Cl)c(N)c(Cl)c1 (stereo not given) — lower, -2.02% [at 30.3 µM]
- CC1NCCOC1c1ccccc1 (stereo not given) — higher, 1.19% [at 30.3 µM]
- COc1ccc(CN2CCNCC2)c(OC)c1OC — higher, 11.5% [at 30.3 µM]

Work on `Clc1cc2c(cc1Cl)Oc1cc(Cl)c(Cl)cc1O2` yielded an activity change, negative = cytotoxicity of -6.87% [at 0.249 µM].
